# Measurements: paper PMC12820563, “FoxP3 forms a head-to-head dimer in vivo and stabilizes its multimerization on adjacent microsatellites”
# Whole data set: some 16,000 sequences, median “rpm ratio (pull-down/input)” near 0.5, cut for the highest 2% near 5.5. This excerpt belongs to a sample that is enriched for the highest values.
# Target: T1, MBP-FoxP3dN (Mus musculus, UniProt Q99JB6 188-423)
# T1 sequence: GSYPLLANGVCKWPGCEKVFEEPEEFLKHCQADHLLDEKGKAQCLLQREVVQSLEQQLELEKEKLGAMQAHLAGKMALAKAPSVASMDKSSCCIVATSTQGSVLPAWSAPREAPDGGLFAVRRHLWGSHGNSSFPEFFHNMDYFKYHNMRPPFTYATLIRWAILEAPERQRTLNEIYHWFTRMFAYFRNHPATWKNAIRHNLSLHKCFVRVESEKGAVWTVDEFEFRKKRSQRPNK
# Assay: PD-seq (MBP pull-down with sequencing); 20 mM Tris-HCl pH 7.5, 100 mM NaCl, 1.5 mM MgCl2, 0.4 uM protein, 0.1 uM dsDNA library, 30 min, room temperature, amylose pull-down; high values mean tight binding
# Settings: protein: recombinant; tags: His6-MBP; chain copies: 2; dsDNA, one strand shown
# Outline: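 Binding is reads-per-million enrichment of pull-down over input, with replicates pooled. It comes from 30 min room-temperature incubation in Tris pH 7.5 buffer with NaCl and MgCl2 of 0.4 µM His6-MBP-tagged, N-terminally truncated mouse FoxP3 or FoxP1 fragment from E. coli with 0.1 µM Klenow-filled degenerate double-stranded DNA library, followed by amylose resin capture, three washes and Illumina sequencing of the released DNA.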
row,Sequence,binding signal
1,GATGATTGTTCTCCCAGCTGATGAATTATATGCCTCGAGTAAACAAATTTTCCTAATCTTTCTGTTCAAGCGCCATCTAC,0.913 RPM ratio (pull-down/input)
2,GATGATTGTTCTCCCAGCTGATGAATTATAAGATTCGAGTAAACAAATTTTCCTAATCTTTCTGTTCAAGCGCCATCTAC,0.351 RPM ratio (pull-down/input)
3,GATGATTGTTCTCCCAGCTGATGAATTGTCCTTTTCGAGTAAACAAATTTTCCTAATCTTTCTGTTCAAGCGCCATCTAC,0.39 RPM ratio (pull-down/input)
4,GATGATTGTTCTCCCAGCTGATGAATTGAGCATCTCGAGTAAACAAATTTTCCTAATCTTTCTGTTCAAGCGCCATCTAC,6.26 RPM ratio (pull-down/input)
5,GATGATTGTTCTCCCAGCTGATGAATTCTGGTCGTCGAGTAAACAAATTTTCCTAATCTTTCTGTTCAAGCGCCATCTAC,0.464 RPM ratio (pull-down/input)
6,GATGATTGTTCTCCCAGCTGATGAATTGTGCGTTTCGAGTAAACAAATTTTCCTAATCTTTCTGTTCAAGCGCCATCTAC,5.5 RPM ratio (pull-down/input)
7,GATGATTGTTCTCCCAGCTGATGAATTGGGTGTTTCGAGTAAACAAATTTTCCTAATCTTTCTGTTCAAGCGCCATCTAC,1.38 RPM ratio (pull-down/input)
8,GATGATTGTTCTCCCAGCTGATGAATTTCTGCAATCGAGTAAACAAATTTTCCTAATCTTTCTGTTCAAGCGCCATCTAC,3.01 RPM ratio (pull-down/input)
9,GATGATTGTTCTCCCAGCTGATGAATTGGTTGCATCGAGTAAACAAATTTTCCTAATCTTTCTGTTCAAGCGCCATCTAC,2.53 RPM ratio (pull-down/input)
10,GATGATTGTTCTCCCAGCTGATGAATTATGCATCTCGAGTAAACAAATTTTCCTAATCTTTCTGTTCAAGCGCCATCTAC,7.47 RPM ratio (pull-down/input)
11,GATGATTGTTCTCCCAGCTGATGAATTTGCATGTTCGAGTAAACAAATTTTCCTAATCTTTCTGTTCAAGCGCCATCTAC,3.83 RPM ratio (pull-down/input)
12,GATGATTGTTCTCCCAGCTGATGAATTGCATTGTTCGAGTAAACAAATTTTCCTAATCTTTCTGTTCAAGCGCCATCTAC,4.05 RPM ratio (pull-down/input)
13,GATGATTGTTCTCCCAGCTGATGAATTAGTAAATTCGAGTAAACAAATTTTCCTAATCTTTCTGTTCAAGCGCCATCTAC,0.68 RPM ratio (pull-down/input)
14,GATGATTGTTCTCCCAGCTGATGAATTTGTCGTGTCGAGTAAACAAATTTTCCTAATCTTTCTGTTCAAGCGCCATCTAC,5.6 RPM ratio (pull-down/input)
15,GATGATTGTTCTCCCAGCTGATGAATTTTGACGTTCGAGTAAACAAATTTTCCTAATCTTTCTGTTCAAGCGCCATCTAC,0.933 RPM ratio (pull-down/input)
16,GATGATTGTTCTCCCAGCTGATGAATTGTCCCGCTCGAGTAAACAAATTTTCCTAATCTTTCTGTTCAAGCGCCATCTAC,0.272 RPM ratio (pull-down/input)
17,GATGATTGTTCTCCCAGCTGATGAATTTTTGGGGTCGAGTAAACAAATTTTCCTAATCTTTCTGTTCAAGCGCCATCTAC,0.233 RPM ratio (pull-down/input)

row,Sequence,binding signal
1,GATGATTGTTCTCCCAGCTGATGAATTCTTTTTTTCGAGTAAACAAATTTTCCTAATCTTTCTGTTCAAGCGCCATCTAC,0.311 RPM ratio (pull-down/input)
2,GATGATTGTTCTCCCAGCTGATGAATTCGGGCATTCGAGTAAACAAATTTTCCTAATCTTTCTGTTCAAGCGCCATCTAC,4.9 RPM ratio (pull-down/input)
3,GATGATTGTTCTCCCAGCTGATGAATTCCTATTGTCGAGTAAACAAATTTTCCTAATCTTTCTGTTCAAGCGCCATCTAC,0.764 RPM ratio (pull-down/input)
4,GATGATTGTTCTCCCAGCTGATGAATTTTCCTTCTCGAGTAAACAAATTTTCCTAATCTTTCTGTTCAAGCGCCATCTAC,0.258 RPM ratio (pull-down/input)
5,GATGATTGTTCTCCCAGCTGATGAATTTGCTTTCTCGAGTAAACAAATTTTCCTAATCTTTCTGTTCAAGCGCCATCTAC,5.95 RPM ratio (pull-down/input)
6,GATGATTGTTCTCCCAGCTGATGAATTGGGACTGTCGAGTAAACAAATTTTCCTAATCTTTCTGTTCAAGCGCCATCTAC,0.673 RPM ratio (pull-down/input)
7,GATGATTGTTCTCCCAGCTGATGAATTTTGCTACTCGAGTAAACAAATTTTCCTAATCTTTCTGTTCAAGCGCCATCTAC,2.59 RPM ratio (pull-down/input)
8,GATGATTGTTCTCCCAGCTGATGAATTCGGCCATTCGAGTAAACAAATTTTCCTAATCTTTCTGTTCAAGCGCCATCTAC,3.92 RPM ratio (pull-down/input)
9,GATGATTGTTCTCCCAGCTGATGAATTATACTTCTCGAGTAAACAAATTTTCCTAATCTTTCTGTTCAAGCGCCATCTAC,0.492 RPM ratio (pull-down/input)
10,GATGATTGTTCTCCCAGCTGATGAATTGAAAACATCGAGTAAACAAATTTTCCTAATCTTTCTGTTCAAGCGCCATCTAC,1.27 RPM ratio (pull-down/input)
11,GATGATTGTTCTCCCAGCTGATGAATTAGGGCATTCGAGTAAACAAATTTTCCTAATCTTTCTGTTCAAGCGCCATCTAC,5.05 RPM ratio (pull-down/input)
12,GATGATTGTTCTCCCAGCTGATGAATTCGTCGGGTCGAGTAAACAAATTTTCCTAATCTTTCTGTTCAAGCGCCATCTAC,0.574 RPM ratio (pull-down/input)
13,GATGATTGTTCTCCCAGCTGATGAATTGTATGGGTCGAGTAAACAAATTTTCCTAATCTTTCTGTTCAAGCGCCATCTAC,1.19 RPM ratio (pull-down/input)
14,GATGATTGTTCTCCCAGCTGATGAATTATGATTATCGAGTAAACAAATTTTCCTAATCTTTCTGTTCAAGCGCCATCTAC,3.53 RPM ratio (pull-down/input)
15,GATGATTGTTCTCCCAGCTGATGAATTCGAGTTTTCGAGTAAACAAATTTTCCTAATCTTTCTGTTCAAGCGCCATCTAC,0.651 RPM ratio (pull-down/input)
16,GATGATTGTTCTCCCAGCTGATGAATTGTTTTGATCGAGTAAACAAATTTTCCTAATCTTTCTGTTCAAGCGCCATCTAC,4.03 RPM ratio (pull-down/input)
